Assay results as given in PubChem BioAssay AID1259389 (Center for Chemical Genomics, University of Michigan, 2018).
The whole screen tested about 100,000 compounds, of which about 620 (0.62%) were called active. Rule for the calls: active = z-score of 3 or more in at least 2 runs; inactive = the rest. This excerpt belongs to a sample that is enriched for actives.

Assay: TAR RNA-Tat peptide displacers, HIV-1, primary screen, biochemical, FRET, FAM/TAMRA-labeled Tat (AID 1259389)
Conditions: HIV-1 TAR RNA, Tat peptide displacement FRET; stronger effect = higher value
In the case of `O=C(O)c1ccc2c(=O)[nH]c3c(C(=O)NC4CCCCC4)sc(=S)n3c2c1`, the z-score is reported as 10.3 (active).
In the case of `CCN(CC)C(=O)Cn1c(-n2nc(C)cc2C)nc2c(c1=O)CCCC2`, the z-score is reported as 1.12 (inactive).
With `Cc1cc(NCc2cccs2)n2nc(Cc3cccc(F)c3)nc2n1` the z-score was 1.34 (inactive).
In the case of `Cc1ccc(-c2nc(CSCC(=O)NC3CC3)no2)cc1`, the z-score is reported as 0.42 (inactive).
For `CCc1cccc(NS(=O)(=O)c2ccc(/C=C/c3onc(C)c3[N+](=O)[O-])cc2)c1`, the z-score was 1.16 (inactive).
With `C#CCSc1nc2c(c(=O)[nH]1)C(c1ccc(O)c(O)c1)CC(=O)N2` (stereo not drawn) the z-score was 26.9 (active).
For `COC(=O)c1ccc([C@@H]2Nc3ccc(F)cc3[C@@H]3C=CC[C@@H]32)cc1`, the z-score was 1.86 (inactive).
With `CCC(C)NC(=O)Cn1c(=O)n(CC2CCC(C(=O)N3CCCC3)CC2)c(=O)c2sccc21` (stereo not drawn) the z-score was 0.29 (inactive).
With `O=C(CSc1ccc(-c2ccccn2)nn1)Nc1ccccc1` the z-score was 2.09 (inactive).
In the case of `CC(=O)N1N=C(c2cc(C3CC3)nc3ccccc23)OC1c1ccc(F)cc1` (stereo not drawn), the z-score is reported as 21.6 (active).
For `CCCCc1nn2c(=O)cc(CSc3n[nH]c(CC(C)C)n3)nc2s1`, the z-score was -1.13 (inactive).
In the case of `COc1ncnc2sc(C(=O)O)c(C)c12`, the z-score is reported as 1.15 (inactive).
For `Cc1nnc2sc(-c3ccco3)nn12`, the z-score was -1.16 (inactive).
For `Cc1cccc(Nc2nc(-c3ccccc3)cs2)n1`, the z-score was 1.14 (inactive).
In the case of `O=C(NC1CCCC1)c1ccc2c(=O)[nH]c3c(C(=O)NCC4CCCO4)sc(=S)n3c2c1` (stereo not drawn), the z-score is reported as 9.34 (inactive).
In the case of `C=CCOc1ccc(C2c3c(oc4ccc(F)cc4c3=O)C(=O)N2CCOC)cc1` (stereo not drawn), the z-score is reported as 2.08 (inactive).
For `Cc1nn2c(=O)cc(CSc3nnc(COc4ccccc4C)n3C)nc2s1`, the z-score was -1.46 (inactive).
For `CCCCn1c(=O)[nH]c(=O)c2sc(N)nc21`, the z-score was 0.78 (inactive).
With `COc1cccc(-c2nc(-c3cc4cc(C)ccc4[nH]c3=O)no2)c1` the z-score was 0.22 (inactive).
In the case of `O=c1c(N2CCN(C/C=C/c3ccccc3)CC2)csc2ccc(Cl)cc12`, the z-score is reported as -2.75 (inactive).
In the case of `Cc1cc(C)cc(NC2c3ncccc3C(=O)N2c2ccccc2)c1` (stereo not drawn), the z-score is reported as -1.21 (inactive).
In the case of `CC1CCCN(C(=O)Cn2c(=O)oc3cc(S(=O)(=O)N4CCCCC4C)ccc32)C1` (stereo not drawn), the z-score is reported as 1.86 (inactive).
In the case of `Cc1ccc(S(=O)(=O)Nc2ccc3c(c2)oc(=O)n3C)cc1`, the z-score is reported as 1.19 (inactive).
With `COC(=O)C(=O)c1c(-c2ccc(Br)cc2)[nH]c2ccccc12` the z-score was 1.05 (inactive).
In the case of `CN1C(C(=O)NCc2ccccc2)=CC(c2ccc3c(c2)OCO3)=NS1(=O)=O`, the z-score is reported as 3.21 (active).
In the case of `COc1cc(C2CC(=O)N3CN(c4ccc(Br)cc4)CSC3=C2C#N)ccc1O` (stereo not drawn), the z-score is reported as 24.7 (active).
In the case of `Oc1ccc(-c2csc(Nc3cccnc3)n2)cc1`, the z-score is reported as -0.3 (inactive).
With `CC1CCN(S(=O)(=O)c2ccc3[nH]c(=O)ccc3c2)CC1` the z-score was -0.99 (inactive).
For `O=C(NC1CCCCC1)c1ccc(CNc2c(N3CCCC3)c(=O)c2=O)cc1`, the z-score was 2.73 (inactive).
With `Cc1cc(NS(=O)(=O)c2ccc(-n3cccn3)cc2)ccc1Br` the z-score was 0.31 (inactive).
For `CCc1nc2nc(CSc3nnc(NC(=O)c4ccccc4)s3)cc(=O)n2[nH]1`, the z-score was 2.53 (inactive).
In the case of `COc1cc(C2CC(=O)N3CN(c4ccccc4)CSC3=C2C#N)ccc1O` (stereo not drawn), the z-score is reported as 31.5 (active).
In the case of `O=C1CCCC2=C1C(c1cccs1)N(C(=O)CCC(=O)N1CCOCC1)c1ccccc1N2` (stereo not drawn), the z-score is reported as 0.78 (inactive).
In the case of `O=C1c2ccc(O)cc2O[C@H](c2cc(O)c(O)c(O)c2)[C@H]1O`, the z-score is reported as 9.31 (active).
With `C=CCSc1ncc(Cl)c(C(=O)Nc2c(C(=O)Nc3ccc(OC)cc3)oc3ccccc23)n1` the z-score was 1.45 (inactive).
With `O=C(Nc1ccccc1Br)c1cnn(-c2ccccc2)c1-n1cccc1` the z-score was 1.05 (inactive).
For `CCOc1ccc(-c2nc3c(s2)CN(S(=O)(=O)c2cccc4nsnc24)CC3)cc1`, the z-score was 0.4 (inactive).
With `COC(=O)c1cccc(N2C(=O)C3C4C=CC(CC4)C3C2=O)c1` (stereo not drawn) the z-score was -0.18 (inactive).
In the case of `COc1cccc(OCc2cc(=O)n3nc(C)sc3n2)c1`, the z-score is reported as -0.36 (inactive).
With `Cc1[nH]c2ccccc2c1C(=O)CN1CCN(C)CC1` the z-score was 1.46 (inactive).
With `Cc1ccsc1CCNC(=O)CCS(=O)(=O)c1ccc2c(c1)CC(C)N2C(=O)C1CC1` (stereo not drawn) the z-score was -0.02 (inactive).
With `COC(=O)c1ccc2c(=O)n3nc(Nc4ccc(F)c(F)c4)sc3nc2c1` the z-score was -0.18 (inactive).
With `CCC(C)N(CCNC(=O)Nc1cn(C)c(=O)c2ccccc12)Cc1ccco1` (stereo not drawn) the z-score was 1.06 (inactive).
With `O=C(c1ccccc1)c1ccc2nc(NCCCO)c3nncn3c2c1` the z-score was -1.78 (inactive).
With `CCc1ccc(C2CC(=O)Nc3c2c(C)nn3-c2nc3ccccc3[nH]2)s1` (stereo not drawn) the z-score was 1.63 (inactive).
In the case of `Cc1nn(C)c(C)c1CNC(=O)Cn1c(-c2cccs2)cc2cc(Cl)ccc21`, the z-score is reported as 0.84 (inactive).
For `COc1ccc(-c2nc3sccn3c2Nc2ccc(Cl)cc2)cc1`, the z-score was 0.26 (inactive).
With `CCc1nc2nc(CSc3nc4ccc(NC(=O)c5ccco5)cc4s3)cc(=O)n2[nH]1` the z-score was 4.94 (active).
For `CC1CCC(NC(=O)C2(C)Cn3c(cc4occc43)C(=O)N2c2ccc(Cl)cc2)CC1` (stereo not drawn), the z-score was 5.26 (active).
For `CCc1c(CN2CCN(Cc3ccccc3)CC2)csc1C`, the z-score was 1.69 (inactive).
With `CCCSc1ncc(CO)n1Cc1ccccc1` the z-score was 1.26 (inactive).
For `COC(=O)c1ccc(N2CSC3=C(C#N)C(c4ccc(Cl)cc4)CC(=O)N3C2)cc1` (stereo not drawn), the z-score was -0.23 (inactive).
In the case of `COc1cccc(-c2n[nH]c3c2C(c2cccs2)NC3=O)c1` (stereo not drawn), the z-score is reported as 0.03 (inactive).
In the case of `O=C(NCc1ccc2c(c1)OCO2)c1sc(=S)n2c1[nH]c(=O)c1ccccc12`, the z-score is reported as 8.38 (active).
With `Cc1cc(=O)oc2c1c(C)nn2-c1cccc(Br)c1` the z-score was 2.1 (inactive).
With `CCCCN(C)S(=O)(=O)c1cc(-c2cc(C)no2)ccc1CC` the z-score was 2.74 (inactive).
For `Cc1ccc(S(=O)(=O)Nc2ccc3[nH]c(=O)oc3c2)cc1C`, the z-score was 0.9 (inactive).
For `Cc1cc(=O)oc2c1c(C)nn2-c1ccc(Cl)cc1`, the z-score was 6 (active).
In the case of `COCCCN1C(=O)c2cc3sccc3n2CC1(C)C(=O)NC1CCCC(C)C1C` (stereo not drawn), the z-score is reported as 2.51 (inactive).
For `CCOC(=O)c1noc2nc(C)nc(Nc3ccccc3)c12`, the z-score was 0.17 (inactive).
With `CCOc1cccc2c1N[C@@H](c1ccc(C(=O)O)cc1)[C@H]1CC=C[C@@H]21` the z-score was 21.4 (active).
With `COc1ccc(-c2nnc(-c3ccccc3)o2)cc1S(=O)(=O)N1CCc2ccccc2C1` the z-score was 0.08 (inactive).
For `C=C(C)Cn1c(CN2CCOCC2)nc2ccccc21`, the z-score was 0.03 (inactive).
With `Cc1c(C(=O)N2CCOCC2)oc2c1-c1nn(CC(=O)NC3CCCc4ccccc43)cc1CC2` (stereo not drawn) the z-score was 3.05 (inactive).
For `COc1ccccc1C1OC(c2cc(C3CC3)nc3ccccc23)=NN1C(C)=O` (stereo not drawn), the z-score was 1.12 (inactive).
In the case of `Cc1nc2nc(N3C(=O)CCC3=O)[nH]n2c(=O)c1C`, the z-score is reported as 0.34 (inactive).
For `O=c1c2ccccc2nc2sc(Nc3ccc4c(c3)OCO4)nn12`, the z-score was 18.8 (active).
For `O=S(=O)(c1ccc(Cl)cc1)N(Cc1nc(-c2ccccc2)no1)C1CCCCC1`, the z-score was -0.39 (inactive).
For `c1ccc(CSc2nnc(-c3ccco3)c(-c3ccco3)n2)cc1`, the z-score was 8.76 (active).
In the case of `CCN(CC)c1nc2c(S(=O)(=O)c3ccc(Cl)cc3)nnn2c2ccsc12`, the z-score is reported as -1.01 (inactive).
In the case of `C=CCc1ccccc1OCc1cc(=O)n2nc(-c3ccc(OC)cc3)sc2n1`, the z-score is reported as -1.28 (inactive).
In the case of `Cc1nc2ccccc2n1CCNS(=O)(=O)c1ccc2c(c1)oc(=O)n2C`, the z-score is reported as 3.26 (active).
In the case of `Cc1ccc(-c2nnc3sc(-c4ccccn4)nn23)cc1`, the z-score is reported as 1.2 (inactive).
For `CCOC(=O)c1sc(=S)n2c1[nH]c(=O)c1ccc(C(=O)OC)cc12`, the z-score was 3.58 (inactive).
In the case of `C=CCN(Cc1nc(-c2cccc(C)c2)no1)S(=O)(=O)c1ccccc1`, the z-score is reported as 1.74 (inactive).
For `C=C(C)COc1ccc2oc(C)c(C(=O)OCC)c2c1`, the z-score was 0.55 (inactive).
In the case of `Cc1ccc(Nc2ncnc3c2cnn3C)c(C)c1`, the z-score is reported as 0.03 (inactive).
In the case of `O=C1c2ccccc2S(=O)(=O)N1Cc1nnnn1-c1ccccc1`, the z-score is reported as 2.08 (inactive).
In the case of `Cc1cccc(-n2nc(C)c3c(C)cc(=O)oc32)c1`, the z-score is reported as -1.35 (inactive).
For `COc1ccccc1N1CCN(Cc2cc(=O)n3nc(C4CCCCC4)sc3n2)CC1`, the z-score was 0.09 (inactive).
With `O=c1[nH]c(-c2cccc(Cl)c2)nc2c1Cc1cc(F)ccc1O2` the z-score was 1.31 (inactive).
With `O=C1C(=O)N(CCCN2CCOCC2)C(c2ccc(F)cc2)/C1=C(\O)c1ccc(F)cc1` (stereo not drawn) the z-score was -0.23 (inactive).
For `CN1C(C(=O)N2CCCc3ccccc32)=CC(c2ccc3c(c2)OCO3)=NS1(=O)=O`, the z-score was 2.14 (inactive).
With `O=C(CSc1nnc(-c2cccnc2)n1-c1ccccc1)c1ccc(F)cc1` the z-score was 1.26 (inactive).
For `COc1ccc(-c2nn3c(-c4ccccc4)nnc3s2)cc1OC`, the z-score was 21 (active).
With `O=C(Nc1nc2nc(-c3ccccc3)cc(=O)n2[nH]1)C1CCCCC1` the z-score was 0.88 (inactive).
For `O=C(CSc1nnc2c3ccccc3nc(-c3ccccc3)n12)Nc1ccccc1`, the z-score was 0.64 (inactive).
For `COc1ccc(-n2c(=O)[nH]c(=O)c3sc(NC(=O)Nc4ccccc4)nc32)cc1`, the z-score was -0.15 (inactive).
With `CN(C)c1ccc(NC(=O)CSc2nc(-c3ccco3)cc(C(F)(F)F)n2)cc1` the z-score was 0.28 (inactive).
In the case of `CCCNS(=O)(=O)c1ccc2c(c1)CC(C)N2C(=O)C1CC1` (stereo not drawn), the z-score is reported as 0.52 (inactive).
With `CCOCc1nc(N2CCOCC2)sc1C(=O)NCc1ccco1` the z-score was 1.59 (inactive).
For `CSc1cccc(N2CC(c3nc4ccccc4n3CCN3CCOCC3)CC2=O)c1` (stereo not drawn), the z-score was 1.11 (inactive).
With `CCCc1cc(=O)[nH]c(Nc2cccc(Br)c2)n1` the z-score was 0.79 (inactive).
With `Cc1c2c(c(O)c3c(O)cccc13)C(=O)OC2[C@@H]1C(N(C)C)C(O)=C(C(N)=O)C(=O)[C@H]1O` (stereo partly drawn) the z-score was 31 (active).
With `CSc1nnc(-c2nonc2NC(C)=O)n1C` the z-score was 0.81 (inactive).
In the case of `CC1CCCC(NC(=O)C2(C)Cn3c(cc4occc43)C(=O)N2Cc2ccc3c(c2)OCO3)C1C` (stereo not drawn), the z-score is reported as 6.96 (active).
In the case of `C=CCNC(=O)c1sc(=S)n2c1[nH]c(=O)c1ccc(C(=O)OC)cc12`, the z-score is reported as -0.19 (inactive).
With `O=C(CSCc1cnn(-c2ccccc2)c1-n1cccc1)Nc1ccccc1F` the z-score was 1.3 (inactive).
